PubChem BioAssay
Results filed as inconclusive are left out. Calls of active or inactive are those of the source.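 The calls were made as follows, unless noted: active = viability loss from added drug above about 55%, and viability with drug at most 40%, in both replicates (limit read from the data, passing the limit was not always enough); inconclusive = both conditions met in only one replicate; inactive = neither replicate meets both conditions.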

Columns and labels:
[1] = reducers of endogenous Her2 protein level, primary screen, SKBR3 breast tumor cells, AlphaScreen, ATP viability (AID 461;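 active = Her2 level under about 52% in both replicate screens, with viability over 70% of control, limit read from the data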;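 as to Her2 level: lower value means less Her2 protein in the cells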;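 as to viability: percent of carrier control wells set as 100% viability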); details: 18-24 h, measured here: SKBR3 viability, ATP luminescence, at 10 µM
[2] = target: Receptor tyrosine-protein kinase erbB-2 (Homo sapiens) (UniProt P04626); assay: as above; details: 18-24 h, at 10 µM, stronger effect = lower value
Chain of Receptor tyrosine-protein kinase erbB-2 (Homo sapiens) (P04626 whole entry, looked up): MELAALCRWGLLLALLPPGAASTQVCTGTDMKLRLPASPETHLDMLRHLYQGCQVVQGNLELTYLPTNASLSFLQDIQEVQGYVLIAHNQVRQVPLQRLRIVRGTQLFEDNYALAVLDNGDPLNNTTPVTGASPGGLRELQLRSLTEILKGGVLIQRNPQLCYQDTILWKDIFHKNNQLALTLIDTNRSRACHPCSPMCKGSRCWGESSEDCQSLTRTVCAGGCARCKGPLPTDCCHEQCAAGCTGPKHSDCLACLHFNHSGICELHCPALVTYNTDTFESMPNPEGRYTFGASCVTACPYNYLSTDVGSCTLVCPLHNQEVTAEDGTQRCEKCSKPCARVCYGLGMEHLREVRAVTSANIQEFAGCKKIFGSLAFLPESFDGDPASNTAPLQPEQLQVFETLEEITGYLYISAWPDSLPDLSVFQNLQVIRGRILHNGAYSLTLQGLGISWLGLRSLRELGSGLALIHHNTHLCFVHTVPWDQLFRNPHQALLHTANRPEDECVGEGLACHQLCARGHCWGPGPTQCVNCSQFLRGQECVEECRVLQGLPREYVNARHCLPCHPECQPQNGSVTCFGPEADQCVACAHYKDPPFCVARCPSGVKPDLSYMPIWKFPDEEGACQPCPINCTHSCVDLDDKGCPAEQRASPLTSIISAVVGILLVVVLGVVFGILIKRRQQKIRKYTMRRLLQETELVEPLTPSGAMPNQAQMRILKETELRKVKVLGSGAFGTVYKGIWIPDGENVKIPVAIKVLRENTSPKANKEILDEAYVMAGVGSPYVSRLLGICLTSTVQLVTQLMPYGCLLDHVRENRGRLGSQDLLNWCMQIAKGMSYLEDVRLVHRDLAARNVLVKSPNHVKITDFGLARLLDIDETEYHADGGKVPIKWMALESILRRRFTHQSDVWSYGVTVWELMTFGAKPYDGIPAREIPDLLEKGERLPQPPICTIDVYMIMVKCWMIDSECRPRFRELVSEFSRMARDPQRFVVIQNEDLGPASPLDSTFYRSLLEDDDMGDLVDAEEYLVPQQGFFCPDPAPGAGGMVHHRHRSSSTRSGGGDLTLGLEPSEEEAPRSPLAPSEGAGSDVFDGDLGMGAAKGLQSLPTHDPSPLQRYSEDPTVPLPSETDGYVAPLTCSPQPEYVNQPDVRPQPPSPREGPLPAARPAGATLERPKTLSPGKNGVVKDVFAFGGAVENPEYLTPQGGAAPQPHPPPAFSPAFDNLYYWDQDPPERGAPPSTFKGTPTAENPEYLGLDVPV

[3] = SK-BR-3 cell growth inhibitors, pilot screen, 24 h, human (AID 572;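 active = viability at or below 10% of carrier control in both of two separate runs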;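 also: compound exposure lasted between 18 and 24 h rather than exactly 24 h; 100% = carrier-treated control wells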); details: SK-BR-3 viability, CellTiter-Glo luminescence, at 10 µM, stronger effect = lower value
[4] = HUVEC growth inhibition – cell-based, human, primary screen (AID 575;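 active = viability at or below 30% in both replicate assays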;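 also: 100% = median of untreated cell wells with 0.1% DMSO on each plate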); details: HUVEC proliferation, CellTiter-Glo luminescence, 72 h; at 10 µM; stronger effect = lower value
[5] = growth inhibitors of H69AR lung tumor, primary screen, human, duplicate replicates (AID 580;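 active = viability at or under a set limit in both replicates, limit being median viability minus 3 SD, cut at about 48% in these data, passing the limit was not always enough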;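 also: 100% = mean luminescence of untreated wells and 0% = no signal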); details: H69AR lung tumor cells viability, ATP luminescence, 72 h; at 10 µM; stronger effect = lower value
[6] = reversal of MRP1-mediated doxorubicin resistance, pilot screen, H69AR cells, doxorubicin co-treatment (AID 601); details: CellTiter-Glo, 72 h, at 10 µM; for differential viability (reversal): stronger effect = higher value
[7] = 384-well plate pilot, post-Golgi transport modulator project, inhibition of yeast transport mutant growth (AID 636; in the data active = inhibition above about 31%); details: absorbance 615 nm, about 18 h, stronger effect = higher value
[8] = growth suppression of yeast trafficking mutant, preliminary HTS, modulators of trafficking downstream of Golgi apparatus project, 1536-format plate, OD 615 nm (AID 637; in the data active = inhibition above about 30%); details: yeast transport mutant growth, absorbance 615 nm, 18 h; stronger effect = higher value
[9] = OD615 S. cerevisiae growth inhibition, permissive medium, pilot counter-assay, permissive growth control for S. cerevisiae lifespan shortening project (AID 705;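 active = growth inhibition above 25% in both replicates, a cutoff set 3 SD above the mean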); details: OD615, 24 h, at 10 µM, stronger effect = higher value
[10] = Restrictive medium S. cerevisiae growth inhibition, OD615, pilot screen of yeast lifespan reduction project, restrictive growth control (AID 706;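 active = growth inhibition above a set limit, 3 SD over mean compound inhibition, in both replicates, cut at about 43% in these data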;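 also: modified DeaD lifespan yeast strain shifted to restrictive glucose medium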); details: OD615, 48 h, at 10 µM, stronger effect = higher value
[11] = viability gain of MRP-1-high H69AR cells under doxorubicin, pilot screen, MRP-1 activator project, CellTiter-Glo, duplicate (AID 807;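 active = viability increase at or above a cutoff of the median across tested compounds plus 3 SD, cut at about 8.5% in these data, passing the limit was not always enough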;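 also: compound pretreatment 18-22 h then 72 h combined with doxorubicin; 0% = doxorubicin alone and 100% = vehicle without doxorubicin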); details: H69AR viability with doxorubicin, CellTiter-Glo luminescence; at 10 µM; stronger effect = higher value
[12] = growth suppression of beta-catenin knockout HCT116, pilot screen, human colon tumor cells (AID 823;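 active = cell viability at or below a set limit in both duplicate runs, the limit being the all-compound median minus 4 SD, cut at about 23% in these data, passing the limit was not always enough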;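 also: 0% = wells killed by 20 µM Hyamine and 100% = untreated DMSO cell wells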); details: CellTiter-Glo, 60 h, at 10 µM, stronger effect = lower value
[13] = growth suppression of PTEN-deleted HCT116, pilot screen, cell-based, HCT116 clonal line, CellTiter-Glo (AID 824;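 active = viability at or below 27.92% in each of two runs, the all-compound median minus 4 SD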;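 also: 0% = 20 µM Hyamine control and 100% = vehicle cell control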); details: 60 h, at 10 µM, stronger effect = lower value
[14] = inhibitors of the yeast RAM network, pilot screen, dse1pr::URA3 reporter, 5-FOA selection (AID 869;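 active = inhibition over a set limit, the all-compound mean plus 3 SD, in both replicate runs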;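 also: 0% = DMSO wells with no growth and 100% = 10 µM 1-NA-PP1 with full growth; RAM network block rescues cells from 5-FOA so hits raise OD615 growth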); details: S. cerevisiae dse1pr::URA3 5-FOA growth, OD615, 2 d; at 10 µM; stronger effect = higher value; strain carries analog-sensitive mutant Cbk1 kinase
[15] = RAM signaling pathway blockade in yeast – S. cerevisiae, Pdr1DBD-CYC8 efflux-inhibited sensitized strain, primary screen (AID 1298;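 active = RAM network inhibition above 8.4% in each of two replicates, 3 SD over the compound average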;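 also: 0% = DMSO untreated cells without growth and 100% = 10 µM 1-NA-PP1 full growth; higher means more yeast growth rescued from 5-FOA killing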); details: S. cerevisiae cbk1-as DSE1-URA3 strain, 5-FOA growth OD615, 2 d; at 50 µM; stronger effect = higher value
[16] = H69AR cells + 2 uM doxorubicin, measured here: viability with 2 uM doxorubicin, stronger effect = lower value
[17] = H69AR cells, compound alone cytotoxicity

| Compound | viability [1] | Her2 level [2] | viability [3] | viability [4] | viability [5] | differential viability (reversal) ([6]; H69AR cells + 2 uM doxorubicin) | viability [6, 16] | viability [6, 17] | inhibition [7] | inhibition [8] | growth inhibition [9] | growth inhibition [10] | viability increase [11] | viability [12] | viability [13] | inhibition [14] | RAM network inhibition [15] |
| --- | --- | --- | --- | --- | --- | --- | --- | --- | --- | --- | --- | --- | --- | --- | --- | --- | --- |
| Cc1cc2ccccc2n1CCNC(=O)C1CC1 | 89.5% | 81% (inactive) | 89.5% (inactive) | 89.8% (inactive) | 88.1% (inactive) | -5.55% (inactive) | 93.6% | 88.1% | -4.8% (inactive) | 4.67% (inactive) | -2.51% (inactive) | 1.02% (inactive) | -0.53% (inactive) | 98.3% (inactive) | 101% (inactive) | 0.66% (inactive) | 2.78% (inactive) |
| Cc1c(C#N)c2ccccc2n1CC(=O)N1CCc2ccccc2C1 | 102% | 120% (inactive) | 102% (inactive) | 93.5% (inactive) | 94.9% (inactive) | 2.7% (inactive) | 92.2% | 94.9% | 6.67% (inactive) | -3.17% (inactive) | -1.57% (inactive) | -2.33% (inactive) | -3.16% (inactive) | 92.9% (inactive) | 92.7% (inactive) | 2.05% (inactive) | 4.34% (inactive) |
| COC(=O)CCC(=O)Nc1ccc(OC)cc1 | 104% | 84% (inactive) | 104% (inactive) | 121% (inactive) | 85.1% (inactive) | -13.2% (inactive) | 98.3% | 85.1% | -6.22% (inactive) | 0.98% (inactive) | -2.88% (inactive) | -6.16% (inactive) | -1.06% (inactive) | 98.6% (inactive) | 101% (inactive) | 0.605% (inactive) | 2.52% (inactive) |
| Cc1ccc(N=Cc2ccc(O)cc2O)cc1F | 112% | 80% (inactive) | 112% (inactive) | 69.3% (inactive) | 81.9% (inactive) | 8.83% (inactive) | 73.1% | 81.9% | -2.34% (inactive) | 6.39% (inactive) | -10.6% (inactive) | -25.5% (inactive) | -4.99% (inactive) | 76% (inactive) | 77.8% (inactive) | 0.995% (inactive) | 0.31% (inactive) |
| CC1(C)C(c2ccccc2)=NC(c2ccccc2)N1O (centres undefined) | 86.5% | 82% (inactive) | 86.5% (inactive) | 98% (inactive) | 91.4% (inactive) | 8.36% (inactive) | 83% | 91.4% | -0.78% (inactive) | -9% (inactive) | -0.065% (inactive) | -4.8% (inactive) | -1.73% (inactive) | 95.6% (inactive) | 96.5% (inactive) | 0.165% (inactive) | 3.18% (inactive) |
| Cc1cc(C(N)=O)c2cc(Br)ccc2n1 | 95.5% | 95.5% (inactive) | 95.5% (inactive) | 109% (inactive) | 91.2% (inactive) | 8% (inactive) | 83.2% | 91.2% | -1.35% (inactive) | 0.49% (inactive) | -1.99% (inactive) | -7.49% (inactive) | -2.23% (inactive) | 98.3% (inactive) | 96.5% (inactive) | 0.94% (inactive) | 0.89% (inactive) |
| COc1cccc(-c2nc(CS(=O)(=O)CC(=O)N3CCN(c4ccccn4)CC3)c(C)o2)c1 | 90% | 112% (inactive) | 90% (inactive) | 81% (inactive) | 90.9% (inactive) | 12.7% (inactive) | 78.3% | 90.9% | -4% (inactive) | 3.61% (inactive) | 0.71% (inactive) | -2.45% (inactive) | -0.47% (inactive) | 73.3% (inactive) | 71.6% (inactive) | 0.835% (inactive) | 5.35% (inactive) |
| O=C(Nc1cccc(Cl)c1)N1CCN(Cc2ccccc2)CC1 | 98.5% | 99% (inactive) | 98.5% (inactive) | 103% (inactive) | 84.2% (inactive) | 5.49% (inactive) | 78.7% | 84.2% | -6% (inactive) | -0.49% (inactive) | -4.47% (inactive) | -8.27% (inactive) | -1.11% (inactive) | 92.1% (inactive) | 86.4% (inactive) | 1.24% (inactive) | 3.81% (inactive) |
| Cc1cccc(-n2ncc3c(NCc4cccnc4)ncnc32)c1 | 95.5% | 93% (inactive) | 95.5% (inactive) | 99.3% (inactive) | 88% (inactive) | -3.23% (inactive) | 91.2% | 88% | -4.8% (inactive) | 0.5% (inactive) | -8.17% (inactive) | -8.12% (inactive) | -0.52% (inactive) | 89.4% (inactive) | 87.5% (inactive) | 2.54% (inactive) | 2.13% (inactive) |
| CCCCCCn1c(SCC(=O)OC)nc2c1c(=O)[nH]c(=O)n2C | 100% | 90% (inactive) | 100% (inactive) | 81.1% (inactive) | 70.9% (inactive) | 0.365% (inactive) | 70.6% | 70.9% | -4.8% (inactive) | 1.33% (inactive) | -12.9% (inactive) | 9.17% (inactive) | -1.89% (inactive) | 98.6% (inactive) | 103% (inactive) | 0.08% (inactive) | 2.66% (inactive) |
| CCSc1nc(O)c(CC)c(=O)n1C(C)CC (centres undefined) | 104% | 128% (inactive) | 104% (inactive) | 97.9% (inactive) | 108% (inactive) | 14.9% (inactive) | 93.2% | 108% | -6% (inactive) | -0.48% (inactive) | -9.35% (inactive) | -3.4% (inactive) | -0.54% (inactive) | 98.6% (inactive) | 93.7% (inactive) | -0.63% (inactive) | 11.3% (inactive) |
| COc1cc2c(cc1OC)CN(C(=O)CSc1nc3[nH]ncc3c(=O)n1-c1ccccc1)CC2 | 105% | 97% (inactive) | 105% (inactive) | 79.7% (inactive) | 91.7% (inactive) | 11.6% (inactive) | 80.1% | 91.7% | -4.93% (inactive) | -2.62% (inactive) | 0.33% (inactive) | -24.6% (inactive) | -1.5% (inactive) | 101% (inactive) | 90.9% (inactive) | 1.19% (inactive) | 2.58% (inactive) |
